{"source": "PubChem BioAssay (NCATS)", "note": "Inconclusive results are not listed. Entries that show only a call come without a potency. The source made the active and inactive calls. Calls come from the whole dose curve; as a rule, active = well fitted curve in the direction sought with a large enough effect; inconclusive = small, poorly fitted or top-dose-only effect, or another doubt; inactive = no such curve, though single readings can be large; an effect the other way counts as inactive or inconclusive."}
{"target": "Luciferin 4-monooxygenase (Photinus pyralis) (UniProt P08659)", "assay": "Primary firefly luciferase (FLuc) qHTS assay for identification of artifact compounds. (AID 1845220); note: nearly all actives have a fitted effect of over 60% in size", "details": "purified firefly luciferase, luminescence, 5 min; series mostly up to 54.1 µM", "how_it_was_run": "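FLuc 10 nM; luciferin 10 uM; ATP 10 uM; Tris-acetate pH 7.6, Mg-acetate 10 mM; 15 min RT preincubation; 5 min reaction; luminescence.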"}
{"smiles": "CN1CCC[C@@H]1Cc1c[nH]c2ccc(CCS(=O)(=O)c3ccccc3)cc12", "outcome": "inactive"}
{"smiles": "CC(C)c1c(C(=O)Nc2ccccc2)c(-c2ccccc2)c(-c2ccc(F)cc2)n1CC[C@@H](O)C[C@@H](O)CC(=O)O", "outcome": "inactive [at 25.7 µM]"}
{"smiles": "COc1ccc(Cl)cc1C(=O)NCCc1ccc(S(=O)(=O)NC(=O)NC2CCCCC2)cc1", "outcome": "inactive"}
{"smiles": "CNC(=O)Oc1ccc2c(c1)[C@]1(C)CCN(C)[C@@H]1N2C", "outcome": "inactive"}
{"smiles": "CCCCc1ncc(/C=C(\\Cc2cccs2)C(=O)O)n1Cc1ccc(C(=O)O)cc1", "outcome": "inactive"}
{"smiles": "CC(C)(C(=O)O)c1ccc(C(O)CCCN2CCC(C(O)(c3ccccc3)c3ccccc3)CC2)cc1", "note": "(stereo not given)", "outcome": "inactive"}
{"smiles": "CCN(CC)CCNC(=O)c1cc(Cl)c(N)cc1OC", "outcome": "inactive"}
{"smiles": "Cc1cc(N)c2ccccc2[n+]1CCCCCCCCCC[n+]1c(C)cc(N)c2ccccc21", "outcome": "inactive"}
{"smiles": "CC(C(O)c1ccc(O)cc1)N1CCC(Cc2ccccc2)CC1", "note": "(stereo not given)", "outcome": "inactive [at 25.7 µM]"}
{"smiles": "CCN(CC)CCCC(C)Nc1c2ccc(Cl)cc2nc2ccc(OC)cc12", "note": "(stereo not given)", "outcome": "inactive [at 25.7 µM]"}
{"tested_on": "not listed separately", "assay": "Primary fluorescence-based thiol-reactive (MSTI) qHTS assay for identification of artifact compounds. (AID 1845221);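 note: thiol-reactive compounds lower the probe fluorescence signal; nearly all actives have a fitted effect of over 65% in size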", "details": "MSTI thiol-reactivity probe, 1 h; series mostly up to 53.8 µM", "how_it_was_run": "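In PBS pH 7.4 with 2% DMSO, each compound met 4 uM MSTI for one hour at ambient temperature, shielded from light, before fluorescence detection.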"}
{"smiles": "CN1CCC[C@@H]1Cc1c[nH]c2ccc(CCS(=O)(=O)c3ccccc3)cc12", "Potency": "inactive"}
{"smiles": "CC(C)c1c(C(=O)Nc2ccccc2)c(-c2ccccc2)c(-c2ccc(F)cc2)n1CC[C@@H](O)C[C@@H](O)CC(=O)O", "Potency": "inactive"}
{"smiles": "COc1ccc(Cl)cc1C(=O)NCCc1ccc(S(=O)(=O)NC(=O)NC2CCCCC2)cc1", "Potency": "inactive"}
{"smiles": "CCCCc1ncc(/C=C(\\Cc2cccs2)C(=O)O)n1Cc1ccc(C(=O)O)cc1", "Potency": "inactive"}
{"smiles": "CC(C)(C(=O)O)c1ccc(C(O)CCCN2CCC(C(O)(c3ccccc3)c3ccccc3)CC2)cc1", "note": "(stereo not given)", "Potency": "inactive"}
{"smiles": "CCN(CC)CCNC(=O)c1cc(Cl)c(N)cc1OC", "Potency": "inactive"}
{"smiles": "Cc1cc(N)c2ccccc2[n+]1CCCCCCCCCC[n+]1c(C)cc(N)c2ccccc21", "Potency": "inactive"}
{"smiles": "CC(C(O)c1ccc(O)cc1)N1CCC(Cc2ccccc2)CC1", "note": "(stereo not given)", "Potency": "inactive"}
{"smiles": "CCN(CC)CCCC(C)Nc1c2ccc(Cl)cc2nc2ccc(OC)cc12", "note": "(stereo not given)", "Potency": "inactive"}
{"tested_on": "Nanoluciferase (engineered Oplophorus gracilirostris luciferase)", "assay": "Primary Nanoluciferase (NLuc) qHTS assay for identification of artifact compounds. (AID 1845222);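 note: NLuc secreted into diluted conditioned medium of S16 cells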", "details": "NLuc-conditioned medium, Nano-Glo luminescence, 5 min; series mostly up to 54.1 µM", "how_it_was_run": "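NLuc from S16 cell medium (1:55) plus test compounds, 15 min, room temperature. Luminescence after Nano-Glo (1:100) addition, 5 min.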"}
{"smiles": "CN1CCC[C@@H]1Cc1c[nH]c2ccc(CCS(=O)(=O)c3ccccc3)cc12", "outcome": "inactive"}
{"smiles": "CC(C)c1c(C(=O)Nc2ccccc2)c(-c2ccccc2)c(-c2ccc(F)cc2)n1CC[C@@H](O)C[C@@H](O)CC(=O)O", "outcome": "inactive"}
{"smiles": "CNC(=O)Oc1ccc2c(c1)[C@]1(C)CCN(C)[C@@H]1N2C", "outcome": "inactive"}
{"smiles": "CCCCc1ncc(/C=C(\\Cc2cccs2)C(=O)O)n1Cc1ccc(C(=O)O)cc1", "outcome": "inactive"}
{"smiles": "CC(C)(C(=O)O)c1ccc(C(O)CCCN2CCC(C(O)(c3ccccc3)c3ccccc3)CC2)cc1", "note": "(stereo not given)", "outcome": "inactive"}
{"smiles": "CCN(CC)CCNC(=O)c1cc(Cl)c(N)cc1OC", "outcome": "inactive"}
{"smiles": "Cc1cc(N)c2ccccc2[n+]1CCCCCCCCCC[n+]1c(C)cc(N)c2ccccc21", "outcome": "inactive"}
{"smiles": "CC(C(O)c1ccc(O)cc1)N1CCC(Cc2ccccc2)CC1", "note": "(stereo not given)", "outcome": "inactive"}
{"smiles": "CCN(CC)CCCC(C)Nc1c2ccc(Cl)cc2nc2ccc(OC)cc12", "note": "(stereo not given)", "outcome": "inactive"}
{"tested_on": "not listed separately", "assay": "Primary redox qHTS assay for identification of artifact compounds. (AID 1845223)", "details": "Amplex Red/HRP redox cycling with DTT, fluorescence; series mostly up to 53.8 µM", "how_it_was_run": "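Redox-cycling detection via DTT (250 uM final) oxidation coupled to Amplex Red (25 uM)/HRP (250 mU/mL) in HBSS. 15 min preincubation plus 30 min after DTT, room temperature. Ex/Em 525/598 nm; 4-parameter Hill fit against DMSO and 10 uM DA3003.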"}
{"smiles": "CN1CCC[C@@H]1Cc1c[nH]c2ccc(CCS(=O)(=O)c3ccccc3)cc12", "outcome": "inactive"}
{"smiles": "CCCCc1ncc(/C=C(\\Cc2cccs2)C(=O)O)n1Cc1ccc(C(=O)O)cc1", "outcome": "inactive"}
{"smiles": "CC(C)(C(=O)O)c1ccc(C(O)CCCN2CCC(C(O)(c3ccccc3)c3ccccc3)CC2)cc1", "note": "(stereo not given)", "outcome": "inactive"}
{"smiles": "CCN(CC)CCNC(=O)c1cc(Cl)c(N)cc1OC", "outcome": "inactive"}
{"smiles": "Cc1cc(N)c2ccccc2[n+]1CCCCCCCCCC[n+]1c(C)cc(N)c2ccccc21", "outcome": "inactive"}
{"smiles": "CC(C(O)c1ccc(O)cc1)N1CCC(Cc2ccccc2)CC1", "note": "(stereo not given)", "outcome": "inactive"}
{"smiles": "CCN(CC)CCCC(C)Nc1c2ccc(Cl)cc2nc2ccc(OC)cc12", "note": "(stereo not given)", "outcome": "inactive"}
